Compound activity from PubChem BioAssay.
OTUD3 inh: inhibitors of human OTUD3 deubiquitinase. OTU domain-containing protein 3 (Homo sapiens), Q5T2D3. purified OTUD3, Ub-rhodamine fluorescence, 2 h. inhibition, % at 25 µM. hit rate 0.7% among 47,000
USP28 inh: inhibitors of human USP28 deubiquitinase; inhibition, % at 25 µM; AID 1645857, 2021; purified USP28, Ub-rhodamine cleavage fluorescence, 30 min; hit rate 3% among 47,000; Ubiquitin carboxyl-terminal hydrolase 28 (Homo sapiens), Q96RU2
Target sequence (Q96RU2 whole entry, looked up): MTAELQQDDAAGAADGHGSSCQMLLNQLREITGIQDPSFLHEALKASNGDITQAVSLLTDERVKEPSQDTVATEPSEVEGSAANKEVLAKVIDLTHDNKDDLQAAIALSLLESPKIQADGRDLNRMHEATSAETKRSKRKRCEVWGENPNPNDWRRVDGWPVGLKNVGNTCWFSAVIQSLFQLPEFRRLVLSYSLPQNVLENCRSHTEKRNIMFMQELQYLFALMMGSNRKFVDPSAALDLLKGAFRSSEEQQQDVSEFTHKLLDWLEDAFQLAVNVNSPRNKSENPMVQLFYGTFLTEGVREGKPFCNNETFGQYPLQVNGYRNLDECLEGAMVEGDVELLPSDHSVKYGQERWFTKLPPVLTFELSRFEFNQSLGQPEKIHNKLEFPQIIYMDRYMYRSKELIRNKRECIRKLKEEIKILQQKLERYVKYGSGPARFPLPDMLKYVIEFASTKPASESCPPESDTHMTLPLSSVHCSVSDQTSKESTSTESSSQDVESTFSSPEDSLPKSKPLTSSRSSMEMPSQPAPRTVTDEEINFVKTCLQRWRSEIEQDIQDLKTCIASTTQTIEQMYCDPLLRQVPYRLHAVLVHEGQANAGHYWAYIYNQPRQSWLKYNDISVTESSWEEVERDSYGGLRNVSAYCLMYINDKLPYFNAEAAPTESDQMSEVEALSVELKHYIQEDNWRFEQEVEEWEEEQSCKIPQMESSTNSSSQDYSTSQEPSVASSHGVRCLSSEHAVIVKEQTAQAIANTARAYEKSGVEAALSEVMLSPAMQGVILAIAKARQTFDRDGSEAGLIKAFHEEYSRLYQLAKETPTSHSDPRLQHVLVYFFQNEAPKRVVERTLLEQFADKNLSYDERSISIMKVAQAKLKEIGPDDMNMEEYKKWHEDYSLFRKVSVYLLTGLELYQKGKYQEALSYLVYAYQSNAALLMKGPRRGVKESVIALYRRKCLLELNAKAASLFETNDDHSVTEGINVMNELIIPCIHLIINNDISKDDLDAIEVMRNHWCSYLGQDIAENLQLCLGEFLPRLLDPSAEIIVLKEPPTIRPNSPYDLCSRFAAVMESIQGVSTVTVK
USP30 block: inhibitors of human USP30 deubiquitinase | Ubiquitin carboxyl-terminal hydrolase 30 (Homo sapiens), Q70CQ3 | AID 1645860, 2021 | purified USP30, Ub-rhodamine cleavage fluorescence | inhibition, % at 25 µM | hit rate 5.3% among 47,000
USP17 block: inhibitors of human USP17 deubiquitinase; hit rate 6.5% among 47,000; inhibition, % at 50 µM; Ubiquitin carboxyl-terminal hydrolase 17-like protein 5 (Homo sapiens), A8MUK1; AID 1645855, 2021; purified USP17, Ub-rhodamine cleavage fluorescence, 3 h
Large screens that a line does not name were inactive. Hits are enriched below; roughly 12% of the tested compounds scored in any of these assays. No stated cut-off is given here; in the data, active means inhibition above about 30%; inactive means the rest.

CC1(C)Cc2c(sc3nc(SCc4ccc(Cl)c(Cl)c4)nc(N)c23)CO1	none
CC(C(=O)Nc1ccc2c(c1)OCO2)N(c1cccc(Cl)c1)S(C)(=O)=O (stereo not drawn)	none
CCCn1cc(C(=O)N2CCC3(CC2)CC2(CO3)Nc3ccccc3-n3cccc32)c(C)n1 (stereo not drawn)	USP17 block 66.8
COc1cc(NC(=O)Cc2ccccc2)ccc1NC(=O)c1cc2ccccc2o1	USP30 block 41.2, USP17 block 70.3
CCn1ccc2c(cc(C(=O)Nc3cc(F)ccc3F)n2C)c1=O	USP28 inh 70 (no result: USP17 block)
Cc1cccc(NS(=O)(=O)c2cc(C(=O)Nc3ccccc3)ccc2Cl)c1	none
Cc1ccc(S(=O)(=O)N(CC#N)c2nc3nc(C)c(Cl)c(C)n3n2)cc1	USP28 inh 33.4
CCOC(=O)c1cccc(NC(=O)Cc2nc(-c3ccc(OC)cc3)no2)c1	none
CCC(=O)Nc1ccc2c(c1)nc(CSc1nccc(C)n1)n2CC	USP28 inh 92
CN(C)CCCN1C(=O)C(O)=C(C(=O)c2cc3ccccc3o2)C1c1ccco1 (stereo not drawn)	none (no result: USP17 block)
O=C(Nc1cccc(Cl)c1F)c1cnc(-c2ccccc2)nc1-c1ccncc1	none
Cn1ncc2c(NCc3ccc(F)cc3)nc(N3CCOCC3)nc21	none
Fc1ccc(-c2noc(-c3nnc(NCc4cccnc4)c4ccccc34)n2)cc1	USP17 block 75.3
COc1ccc(NC(=O)CSc2nnc(-c3ccc(F)cc3)c3ccccc23)c(OC)c1	USP28 inh 39
O=C1NC2(CCN(C(=O)c3ccc4c(c3)OCO4)CC2)N=C1c1ccccc1	none
O=C(COc1ccc(Cl)cc1)NCc1nnc(SCC(=O)Nc2nc3ccccc3s2)o1	USP17 block 32.8
Cc1cccc(C(=O)NC(Cc2ccccc2)c2nc3ccccc3n2C)c1 (stereo not drawn)	USP30 block 45 (no result: USP17 block)
COc1cccc(NC(=O)CSc2nnc(-c3cc4cccc(OC)c4o3)n2C)c1	USP30 block 50, USP17 block 60
Cc1ccc2[nH]c(=O)c(CN(CC3COCCO3)S(=O)(=O)c3ccc(F)cc3)cc2c1 (stereo not drawn)	USP17 block 76
Cc1cc(=O)n2[nH]c(CNc3cccc(C(F)(F)F)c3)nc2n1	USP30 block 30.5
c1ccc2c(-c3nc(C4CC4)no3)nnc(NCc3ccncc3)c2c1	USP17 block 53.3
O=C(Cc1ccccc1)c1ccc(Br)s1	USP28 inh 35
Cc1ccc(-c2cc(C(=O)N(Cc3ccccc3)C3CCS(=O)(=O)C3)no2)cc1 (stereo not drawn)	none
Cc1ccc(Nc2nc(Nc3cccc(Cl)c3)nc3nccnc23)cc1	none
COc1cc(OC)c(NC(=O)c2cc3c(CO)cnc(C)c3oc2=Nc2ccccc2)cc1Cl	none
COc1ccc(CCNC(=O)CCn2c(=O)c3ccccc3n(Cc3ccc(C)cc3)c2=O)cc1OC	USP30 block 64.4, USP17 block 43.3
Cc1ccc(NC(=O)COc2ccccc2/C=C2/NC(=O)N(Cc3ccc(F)cc3)C2=O)cc1	USP28 inh 39.3, USP30 block 45.2
Cc1ccc2c(CNC(c3ccccc3)c3ccccc3)cc(=O)oc2c1C	none
CCCc1cc(C2CCCN2C(=O)c2cc(C3CCCCC3)no2)no1 (stereo not drawn)	none
COc1ccc(CCNC(=O)c2ccc(Cn3c(=O)c4ccccc4n(CC(=O)Nc4cc(C)[nH]n4)c3=O)cc2)cc1OC	USP30 block 64.7, USP17 block 66.4
Cc1cccc(N2C(=O)/C(=C\c3ccc(N4CCOCC4)s3)c3ccccc3C2=O)c1	USP17 block 42
CCCOc1ccc(C2CN3C(=O)CN(Cc4ccco4)C(=O)[C@]3(C)c3[nH]c4ccccc4c32)cc1OC (stereo partly drawn)	none
CCc1nn2c(CNC(=O)Cc3ccccc3F)c(C)nc2s1	none
CCc1nc(N2CCCC2=O)sc1C(=O)Nc1cccc(C)c1	USP28 inh 48.8 (no result: USP17 block)
Nc1c(-c2nc3ccccc3[nH]2)c2nc3ccccc3nc2n1Cc1ccccc1	none
Cc1nc(CC(=O)N2C[C@H]3CC[C@@H](Nc4cnccn4)[C@H]3C2)cs1	none
O=C(NCc1c(-c2ccccc2)nc2n1CCS2)c1cccnc1	none
Clc1cccc(N2CCN(c3ncnc4nc[nH]c34)CC2)c1	USP17 block 56.4
COC(=O)c1ccc(NC(=O)c2cccc3c2SCCC3=O)cc1	USP17 block 36.2
CN1C[C@H]2CCN(C(=O)NCCc3c[nH]c4ccccc34)C[C@H]21	none
c1ccc2c(-c3nc(C4CC4)no3)nnc(NCCCN3CCOCC3)c2c1	USP30 block 35.9
O=C(Cn1nc(-c2ccco2)ccc1=O)Nc1cccc(Br)c1	USP17 block 36.7
O=C(Nc1ccc2c(c1)OCCO2)Nc1nnc(CC(=O)N2CCOCC2)s1	none
O=C(c1ccccc1)c1cccc2c1NCC2	USP28 inh 43.0
O=C(Cc1ccc(F)cc1)N1CCC(Cc2nc(-c3cnccn3)no2)CC1	none
CCOc1ccc(NC(=O)CC2N=C(N3CCN(c4ccccc4F)CC3)NC2=O)cc1 (stereo not drawn)	USP30 block 35
COc1ccc(OC)c(C(=O)CSc2nc3nc(C)c(Br)cc3[nH]2)c1	USP17 block 50
Cn1c(SCCOc2ccccc2)nnc1-c1ccc2c(c1)OCCCO2	none
Cc1ccc(NC(=O)Nc2ccc(C)n(CC(=O)Nc3cc(C)ccc3C)c2=O)cc1	OTUD3 inh 46, USP28 inh 30, USP30 block 65, USP17 block 54
COc1ccc(Br)c(-c2nc(CS(=O)(=O)c3ccc(F)cc3)no2)c1	USP30 block 38.4
O=C1CC(c2ccccc2)n2nc(NC(=O)c3ccccc3)nc2N1 (stereo not drawn)	none
O=C(Nc1ccc(NS(=O)(=O)c2cccc(C(=O)N3CCCc4ccccc43)c2)cc1)c1ccccc1	USP17 block 32
O=C(NCC1CCCO1)c1nc2c(s1)CCCN2c1ncccn1 (stereo not drawn)	none (no result: USP28 inh, USP30 block)
O=C(Nc1ccccc1)c1cn2c3c(cccc3c1=O)CC2	USP17 block 69
Cc1ccc(NC2=NC(c3ccco3)n3c(nc(C)cc3=O)N2)c(C)c1 (stereo not drawn)	USP30 block 62, USP17 block 40
CCc1cc2cc3c(cc2nc1SCC(=O)Nc1cccc(C(C)=O)c1)OCO3	USP17 block 62.6
CCOc1ccc(CNC(=O)C2CCCN(c3nc4ccccc4[nH]3)C2)cc1OC (stereo not drawn)	none
COc1cccc(C(=O)Nc2ccc(SC(C)C(=O)Nc3ccc(C(N)=O)cc3)cc2)c1 (stereo not drawn)	none
CC(C)NC(=O)N1CCC2(CC1)COCCN(Cc1ccncc1)C2	none
CCN1C(SCc2ccccc2F)=NS(=O)(=O)c2ccccc21	USP28 inh 74.2
CCS(=O)(=O)N1CCc2nc(N3CCc4ccccc4C3)[nH]c(=O)c2CC1	none
O=S1(=O)CCN(Cc2cccnc2)c2c(Oc3ccccc3)nc(F)c(Cl)c21	none
Cc1cc(-c2cc(CC3CCN(S(=O)(=O)N(C)C)C3)ncn2)n[nH]1 (stereo not drawn)	none
